# According to PubChem BioAssay AID1861 (The Scripps Research Institute Molecular Screening Center, 2009):
# About 3,100 (1.1%) of roughly 290,000 compounds were called active. The entries come from a sample that favours actives as a whole. Unmarked numbers belong to inactive results. No stated cut-off is given here; in the data, active means inhibition above about 16% (passing the limit was not always enough); inactive means the rest.
# Target: Neuropeptides B/W receptor type 1 (Homo sapiens) (UniProt P48145)
# Experiment: blockers of human neuropeptide B/W receptor 1 – cell-based, fluorescence, single concentration, primary screen (AID 1861);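 further: cells stimulated with the agonist NPW; 0% = agonist with vehicle and 100% = vehicle without agonist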
# Conditions: GPR7-expressing cells, fluorescence antagonist assay; at 4.4 µM; hits give high values
# Neuropeptides B/W receptor type 1 (Homo sapiens), sequence (P48145 whole entry, looked up): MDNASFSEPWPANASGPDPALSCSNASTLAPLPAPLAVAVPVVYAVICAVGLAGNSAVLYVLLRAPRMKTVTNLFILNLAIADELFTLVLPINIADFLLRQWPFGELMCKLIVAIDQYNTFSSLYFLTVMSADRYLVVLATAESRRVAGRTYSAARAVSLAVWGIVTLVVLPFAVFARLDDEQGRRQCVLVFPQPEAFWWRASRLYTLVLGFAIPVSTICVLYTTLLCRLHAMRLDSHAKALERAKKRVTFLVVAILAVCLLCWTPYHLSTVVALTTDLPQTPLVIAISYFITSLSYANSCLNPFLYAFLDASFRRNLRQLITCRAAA
row,Structure (SMILES),inhibition
1,COc1cccc(C2CC(c3ccccc3)=NN2S(=O)(=O)c2ccccc2)c1OC (centres undefined),19.8% (active)
2,COc1ccc(CS(=O)/C(Cl)=C(/Cl)C(=O)Nc2ccc(OC)nc2)cc1 (centres undefined),24.2% (active)
3,O=C(Cc1ccc(Cl)cc1)NC(=S)Nc1ccccc1O,80.2% (active)
4,O=C(c1ccccc1)N1CCN(C(=O)c2cc3nc(-c4ccccc4)cc(C(F)(F)F)n3n2)CC1,-7.13%
5,CC1(c2ccc(Cl)cc2)NC(=O)N(CC(=O)c2ccc3c(c2)OCO3)C1=O (centres undefined),-6.7%
6,CC(=O)N1c2ccc(S(=O)(=O)N3CCC(C(=O)NCc4ccc(F)cc4)CC3)cc2CC1C (centres undefined),-4.2%
7,Fc1ccc2[nH]c3c(N4CCSCC4)ncnc3c2c1,-5.82%
8,CCOc1ccc(N/C(N)=N/c2nc(C)c(C)c(=O)[nH]2)cc1,6%
9,Cc1ccc(NC(=S)N(CCN2CCCCC2)Cc2ccco2)cc1C,0.11%
10,O=C(CN(Cc1ccc(Br)cc1)S(=O)(=O)c1ccccc1)NCc1ccncc1,5.84%
11,COc1ccc(C2Nc3ccccc3C(=O)N2Cc2ccccc2)cc1Cn1nnc2ccccc21 (centres undefined),28.4% (active)
12,Cc1ccc(NC(=O)C2CC(c3ccc(F)cc3)=NO2)cc1 (centres undefined),-5.41%
13,O/N=C(\C[n+]1ccccc1)c1ccc(Br)cc1,5.69%
14,Cc1ccc2nc(C)c3c(c2c1)N(c1ccccc1)CC3,36.7% (active)
15,C=CCSc1nsc(NC(=O)Nc2cccc(C(C)=O)c2)n1,32.5% (active)
16,CN(C)CCCN(C(=O)c1ccc(S(=O)(=O)N2CCCCCC2)cc1)c1nc2ccc(Br)cc2s1,28.6% (active)
17,NS(=O)(=O)c1cccc(NC(=O)CSc2nc3ccccc3n2-c2ccccc2)c1,0.27%
18,N#Cc1ccccc1NC(=O)c1ccc2c(c1)OCO2,-3.22%
19,CCOCCCNCc1cc(Br)ccc1OCC,10.1%
20,COc1ccc(Cn2c(C)c(C)c(C#N)c2NC(=O)Nc2ccc(F)cc2)cc1,-4.33%
21,O=C(NCc1cccc(CNC(=O)Nc2cccc(O)c2)c1)Nc1cccc(O)c1,-9.18%
22,CCc1ccc(OCC2c3cc(OC)c(OC)cc3CCN2C(C)=O)cc1 (centres undefined),45.6% (active)
23,CC(Cc1cccs1)N(Cc1ccc(Cl)cc1)C(=O)c1ccncc1 (centres undefined),14.5%
24,COc1ccccc1N1CC(C(=O)Nc2nnc(SCC(=O)NC(C)C)s2)CC1=O (centres undefined),-8.06%

row,Structure (SMILES),inhibition
1,O=C(CN1C(=O)S/C(=C\c2ccccc2F)C1=O)NCCCn1ccnc1,-12%
2,O=C(Cc1cccs1)NCc1cccc(C(F)(F)F)c1,5.08%
3,CCNC(=S)N(CCN(CC)CC)Cc1cc2cc3c(cc2[nH]c1=O)OCCO3,-10.2%
4,O=C(C1CC(=O)N(c2ccc(Br)cc2)C1)N1CCCC1 (centres undefined),-7.92%
5,CCCCCCCCCCOC(=O)Cn1c(COc2cccc(OC)c2)[n+](C)c2ccccc21,65% (active)
6,O=C(Nc1cccc2ccccc12)c1onc2c1CCCC2,-5.72%
7,CCc1ccc(S(=O)(=O)Nc2cc3c(cc2N2CCCCC2)n(C)c(=O)c(=O)n3C)cc1,4.78%
8,COc1ccc(Nc2cc(C)nc(-n3nc(C)cc3C)n2)cc1,20.7% (active)
9,CCc1nn(CC(=O)N2CCN(CC)CC2)c(=O)c2cccn12,-11.1%
10,CC1=C/C(=N\OS(=O)(=O)c2ccccc2)C=CC1=O,-2.03%
11,CCc1ccc(NC(=O)CN2C(=O)COc3ccc(S(=O)(=O)N4CCCC4)cc32)cc1,-5.64%
12,COc1cc(NS(=O)(=O)c2ccc(NC(C)=O)cc2)cc(OC)c1,-5.8%
13,Cc1ccc(NC(=O)NC(=O)c2ccccc2)cc1F,-0.7%
14,O=C(NCc1ccco1)c1nc2ncccn2n1,-0.52%
15,Cn1c(Nc2ccccc2)cc(=O)n(C)c1=O,19.8%
16,Fc1ccccc1Cn1cnc(NC(=S)NCCc2ccccc2)n1,10.1%
17,CN(C)S(=O)(=O)N1CCC(Oc2cccc(C(=O)NCCCC3CCCC3)c2)CC1,34.4% (active)
18,CN(C)CCNC(CC(=O)Nc1ccc(Cl)c(Cl)c1)C(=O)O (centres undefined),-6.94%
19,CCN1CCN(c2ccc(S(=O)(=O)N3CCCCC3)cc2NC(=O)Cc2c(Cl)cccc2Cl)CC1,1.74%
20,CCOC(=O)C1Sc2[nH]c(=O)sc2C(c2ccc(Cl)cc2)C1C(=O)OCC (centres undefined),-3.9%
21,COc1ccccc1C(=O)OCC(=O)NCCNC(=O)COC(=O)c1ccccc1OC,1.57%
22,CC(=O)OC(C(=O)NC1CCCCC1)c1ccccc1 (centres undefined),-8.98%
23,Cc1ccc(C(=O)NCC(=O)OCC(=O)NC2CCCCCCC2)cc1,-6.33%
24,CCC(C(=O)Nc1ccc2c(c1)OCCO2)c1ccccc1 (centres undefined),-8.4%

row,Structure (SMILES),inhibition
1,Cc1ccc(Cl)c(NC(=O)CN2CCN(C=O)CC2)c1,2.68%
2,CS(=O)(=O)N(Cc1ccc(Cl)cc1)c1ccc(C(=O)NCCSCc2ccco2)cc1,30.2% (active)
3,COc1ccc(C)cc1NC(=O)NCCCCc1ccccc1,28.4% (active)
4,COCCNC(=O)C(c1ccc(C)o1)N(Cc1ccccc1)C(=O)Cn1nnc2ccccc21 (centres undefined),-3%
5,COc1cc(C2NC(=O)NC(c3ccccc3)=C2C(C)=O)c(Br)cc1OCC(N)=O (centres undefined),-18.1%
6,CCc1ccc(NC(=O)c2ccc(Cn3cc([N+](=O)[O-])cn3)cc2)cc1,23.8% (active)
7,CN(C(=O)c1cccc(OC2CCN(S(=O)(=O)N(C)C)CC2)c1)C1CCOC1 (centres undefined),-0.89%
8,COc1cc(C(C(=O)NC2CCCC2)N(Cc2ccccc2)C(=O)c2snc(C(N)=O)c2N)ccc1O (centres undefined),-10.6%
9,CCSc1nsc(NC(=O)Nc2ccccc2OC)n1,0.35%
10,CCN1CCN(CCNC(=O)c2ccc(/C=C3/Sc4ccccc4N(Cc4cccc(C)c4)C3=O)cc2)CC1,3.05%
11,CCS(=O)(=O)Nc1ccc(C2=NN(S(=O)(=O)c3ccc(F)cc3)C(c3ccco3)C2)cc1 (centres undefined),1.02%
12,Cc1cc(Cl)ccc1OCCCC(=O)NCc1ccncc1,2.96%
13,COc1cccc2[nH]c(C(=O)NCCc3ccccc3)cc12,-9.64%
14,O=C(COc1ccc(Cl)cc1)NC(=S)Nc1ccccc1N1CCOCC1,-6.56%
15,O=C(CN1CCc2cc3c(cc2C1)OCCCO3)Nc1ccccc1,-5.17%
16,CCCC(=O)Nc1ccc(Cl)c(NC(=O)c2ccc(Br)o2)c1,-14%
17,COCCn1cnc2c1c(=O)n(CC(=O)NN)c(=O)n2Cc1ccccc1,-7.23%
18,O=C(Nc1cccc(Cl)c1N1CCOCC1)c1cccnc1,-1.34%
19,Oc1ccccc1CNc1ncc(Br)cc1Br,-17.9%
20,COc1ccc(NS(=O)(=O)c2ccc(NC(=S)NC(=O)CC(C)C)cc2)cc1,24.2% (active)
21,Cc1ccc(S(=O)(=O)N2CCN(c3ccccc3)CC2)cc1C,0.58%
22,O=C(Nc1cccc(Br)c1)c1ccc2snnc2c1,6.67%
23,COc1ccc(S(=O)(=O)NCCc2c[nH]c3ccccc23)cc1OC,-6.73%
24,O=C(COc1ccc(Cl)cc1Cl)NCCCNC(=O)c1cnccn1,-1.6%

row,Structure (SMILES),inhibition
1,CCOc1ccc(Cn2nnc(C(=O)NCc3ccccc3)c2N)cc1,35.9% (active)
2,CCOc1ccc(NC(=O)CCNC(=O)c2ccc(Br)cc2)cc1,-13.4%
3,CC1C(=O)Nc2ccccc2N1C(=O)c1ccc(F)cc1F (centres undefined),-4.79%
4,CSc1nc2ccc(S(=O)(=O)N3CCc4ccccc43)cc2s1,-0.77%
5,CNC(=O)c1sc(Nc2ccc(OCc3ccccc3)cc2)nc1C,1.33%
6,Cc1ccc(OCC(=O)NC(C)c2ccccc2)cc1C (centres undefined),5.96%
7,COc1cc(OC)c(S(=O)(=O)Nc2ccccc2C(=O)O)cc1S(=O)(=O)Nc1ccccc1C(=O)O,-13.8%
8,O=C(c1ccco1)N1CCN(Cc2cccc(C(F)(F)F)c2)CC1,-13.2%
9,CC(C)c1nnc(NC(=O)COC(=O)/C=C/c2ccc([N+](=O)[O-])cc2)s1,-6.73%
10,O=C(Nc1ccc(-c2ccc3nncn3n2)cc1)C1CCCCC1,-11.2%
11,Cc1ccc(S(=O)(=O)N2CCC(C)CC2)cc1C(=O)NCc1ccccn1,-11.1%
12,Oc1ccccc1-c1cc(-c2ccc(Cl)cc2)n[nH]1,-4.03%
13,O=C(CSc1nnnn1C1CCCC1)N1CCCCC1,0.56%
14,Cc1ccc(C(=O)OCC(=O)NCc2ccc3c(c2)OCO3)s1,-1.76%
15,O=C(NCc1ccco1)c1nc(-c2ccccc2)n(-c2ccccc2)n1,20.5% (active)
16,O=C1c2ccccc2S(=O)(=O)N1CC(O)Cn1c2ccccc2c2ccccc21 (centres undefined),27.4%
17,COc1ccc2c(CC(=O)OCC(=O)NC(N)=O)coc2c1,-8.77%
18,COc1ccccc1CC(=O)NCCc1c[nH]c2ccccc12,-0.98%
19,Cc1ccccc1CN1C[C@@H]2C[C@@H](c3cn(C)nc3-c3ccccc3)N3CCC[C@@]23C1=O,25.5% (active)
20,COc1ccc(NS(=O)(=O)c2ccc(O)c(C(=O)OCC(=O)NC3CCCCC3)c2)cc1,-13.8%
21,CC(=O)Nc1ccc(S(=O)(=O)N(C)CC(=O)NCCC2=CCCCC2)cc1,26.4% (active)
22,CCc1c(C)nc2c(-c3ccccc3)c(C)nn2c1Nc1ccc(NC(C)=O)cc1,27.4% (active)
